FMDV Renilla – shows antiviral activity in FMDV Renilla assay; Potency, µM (top dose mostly 57.5 µM), usual class: inhibitors; 0.32% of 120,000 active; FMDV replicon cells, Renilla luciferase signal; note: nearly all actives have a fitted effect of over 55% in size
FMDV FLuc – shows antiviral activity against foot and mouth disease virus; FMDV antiviral cell assay, firefly luciferase signal; 0.23% of 120,000 active; AID 1745856; Potency, µM (top dose mostly 57.5 µM), usual class: inhibitors; note: nearly all actives have a fitted effect of over 60% in size
A number is an active result. In the library only some 0.45% were active in any assay of this set; here they are far more common. Calls come from the whole dose curve.

What do the screens show for `Cc1cc(C)cc(Nc2cc(C(=O)NCCCN(C)C3CCCCC3)c3ccccc3n2)c1`?
FMDV Renilla: inactive; FMDV FLuc: inactive

What do the screens show for `COc1ccccc1CNC(=O)c1ccccc1C(=O)c1cccs1`?
FMDV Renilla: inactive; FMDV FLuc: inactive

How did Cc1ccccc1C(=O)N1CCN(c2ccc(NC(=O)c3ccc4c(c3)OCCO4)cc2)CC1 do in these assays?
FMDV Renilla: 15.8µM; FMDV FLuc: inconclusive

Results for C(#CCN1CCN(CC#CCOCc2ccccc2)CC1)COCc1ccccc1 ?
FMDV Renilla: inactive; FMDV FLuc: inactive

What do the screens show for `COC1C(O)C(C)OC(OC2CCC3(C)C(CC[C@@H]4[C@@H]3CCC3(C)C(C5=CC(=O)OC5)C(O)CC43O)C2)C1O` (stereo partly drawn)?
FMDV Renilla: 5.62µM; FMDV FLuc: 2.24µM

What do the screens show for `Fc1ccc(-c2cc(C(F)(F)F)nc(NCc3ccccc3)n2)cc1`?
FMDV Renilla: inactive; FMDV FLuc: inactive

What do the screens show for `Cc1nc2nncn2c(NCc2ccc(F)cc2)c1C`?
FMDV Renilla: 8.91µM; FMDV FLuc: inconclusive

How did O=C(c1ccnc(Cl)c1)N1CCC(c2nc3cc(C(F)(F)F)ccc3s2)CC1 do in these assays?
FMDV Renilla: inconclusive; FMDV FLuc: 11.2µM

What do the screens show for `CCS(=O)(=O)c1ncc(Cl)c(C(=O)N(Cc2ccccc2)C2CCS(=O)(=O)C2)n1` (stereo not drawn)?
FMDV Renilla: 25µM; FMDV FLuc: inconclusive

How did Cc1nc2ccccc2nc1SCC(=O)N(C)C(C)c1ccc(F)cc1 (stereo not drawn) do in these assays?
FMDV Renilla: 35.5µM; FMDV FLuc: 28.2µM

What do the screens show for `Cc1ccc(NCc2nc3ccccc3n2CCOc2ccccc2C)cc1`?
FMDV Renilla: inactive; FMDV FLuc: inactive

How did CCC(CC)C(=O)Nc1nnc(SCc2cc(=O)c3ccccc3[nH]2)s1 do in these assays?
FMDV Renilla: 8.91µM; FMDV FLuc: 12.6µM

What do the screens show for `CCCCn1c(SCC(=O)Nc2ccc3c(c2)OCCO3)nc2c(-c3ccccc3)c[nH]c2c1=O`?
FMDV Renilla: inactive; FMDV FLuc: inactive

How did CCCCCCc1ccc(Nc2cccc(C)c2)cc1O do in these assays?
FMDV Renilla: inactive; FMDV FLuc: inactive

Results for CCOc1ccc2c(=O)c(-c3ccc(OC)c(OC)c3)c(C)oc2c1 ?
FMDV Renilla: inactive; FMDV FLuc: inactive

How did CCCCCn1nc(C(=O)NCc2ccc(Cl)cc2)c2ccccc2c1=O do in these assays?
FMDV Renilla: inactive; FMDV FLuc: inactive

What do the screens show for `CCc1ccccc1NC(=O)c1ccc(Cn2nc(N3CCN(c4ccccc4)CC3)ccc2=O)o1`?
FMDV Renilla: 31.6µM; FMDV FLuc: inconclusive

How did COC(=O)c1ccc(NC(=O)CCc2c(C)nc3cc(-c4cccc(F)c4)nn3c2C)cc1 do in these assays?
FMDV Renilla: inactive; FMDV FLuc: inconclusive

Results for CC(=O)N1c2c(cc(Br)cc2S(=O)(=O)Nc2ccc(OC(F)(F)F)cc2)CC1C (stereo not drawn) ?
FMDV Renilla: inactive; FMDV FLuc: inconclusive

Results for CCOc1ccc(-c2nc(CSCC(=O)N3CCN(c4ccc(F)cc4)CC3)c(C)o2)cc1 ?
FMDV Renilla: inactive; FMDV FLuc: inactive

How did CCCSc1oc(-c2ccccc2)nc1S(=O)(=O)c1ccccc1 do in these assays?
FMDV Renilla: inactive; FMDV FLuc: inactive

Results for O=C(CCCCl)Nc1ncc(Cc2cccc(Cl)c2)s1 ?
FMDV Renilla: inactive; FMDV FLuc: inactive

How did Cc1ccc(/C=C/C(=O)c2c(C)nc3ccc(Br)cc3c2-c2ccccc2)o1 do in these assays?
FMDV Renilla: inactive; FMDV FLuc: inactive

How did CCOc1cc(OCC)cc(C(=O)Nc2ccc(N3CCN(C(=O)c4ccccc4C)CC3)cc2)c1 do in these assays?
FMDV Renilla: inactive; FMDV FLuc: inactive

Results for COc1ccc(NC(=O)COc2ccccc2C)c2cccnc12 ?
FMDV Renilla: 14.1µM; FMDV FLuc: inconclusive

How did CCCC(=O)Nc1nnc(SCc2cc(=O)c3ccc(C)cc3[nH]2)s1 do in these assays?
FMDV Renilla: 2µM; FMDV FLuc: 2.51µM

How did COc1ccc(C(=O)Nc2nc(-c3nnn(-c4ccc(F)cc4F)c3C)ns2)cc1 do in these assays?
FMDV Renilla: inactive; FMDV FLuc: inactive

What do the screens show for `CC1(C)CC(=O)C2=C(C1)Nc1[nH]n(-c3ccccc3)c(=O)c1C2c1ccc(O)cc1` (stereo not drawn)?
FMDV Renilla: 10µM; FMDV FLuc: inactive

How did CSc1ncc(Cl)c(C(=O)N(Cc2ccc(C)cc2)C2CCS(=O)(=O)C2)n1 (stereo not drawn) do in these assays?
FMDV Renilla: inactive; FMDV FLuc: inactive

What do the screens show for `COc1cc(/C=C/C(=O)c2ccccc2C)cc(OC)c1OC(F)F`?
FMDV Renilla: 28.2µM; FMDV FLuc: inconclusive

What do the screens show for `CCOc1ccc(-c2nnc(SCC(=O)Oc3ccccc3)o2)cc1`?
FMDV Renilla: inactive; FMDV FLuc: 3.55µM

What do the screens show for `Cc1ccc(/C=C(/C#N)C(=O)Nc2cccc3ncccc23)cc1`?
FMDV Renilla: inactive; FMDV FLuc: inactive

How did Cc1ccc(NC(=O)Cn2c(=O)oc3cc(S(=O)(=O)N4CCCCC4)ccc32)c(C)c1 do in these assays?
FMDV Renilla: 8.9µM; FMDV FLuc: inconclusive

Results for COc1ccc2c(C)c(CC(=O)NCc3ccc4c(c3)OCO4)c(=O)oc2c1 ?
FMDV Renilla: inactive; FMDV FLuc: inactive

How did CNC(=O)CCS(=O)(=O)Cc1coc(-c2cccc(F)c2)n1 do in these assays?
FMDV Renilla: inactive; FMDV FLuc: inactive

How did CCOC(=O)c1c(C)[nH]c(C)c1C(=O)Cn1cnc2ccccc2c1=O do in these assays?
FMDV Renilla: inactive; FMDV FLuc: inactive

Results for CC(=O)c1cccc(NS(=O)(=O)c2ccc(-c3cnc(C4CC4)o3)cc2)c1 ?
FMDV Renilla: inactive; FMDV FLuc: 8.91µM

Results for Nc1nccnc1C(=O)NCc1ccnc(Oc2ccc(F)cc2)c1 ?
FMDV Renilla: 12.6µM; FMDV FLuc: inconclusive

How did CCCNS(=O)(=O)c1ccc(OCC(=O)NCc2cccnc2)cc1 do in these assays?
FMDV Renilla: inactive; FMDV FLuc: inactive

How did CC(=O)c1ccc(NC(=O)c2cccc(NC(=O)N3CCSc4ncccc43)c2)cc1 do in these assays?
FMDV Renilla: inactive; FMDV FLuc: 3.2µM

Results for Cc1cc2c(cc1C)N(Cc1ccc(Cl)cc1)C1=NCCCN12 ?
FMDV Renilla: inconclusive; FMDV FLuc: 20µM

Results for Cc1ccc(/C=N/NC(=O)CC#N)cc1 ?
FMDV Renilla: inactive; FMDV FLuc: inactive

Results for CC(C)(C)c1ccc2c(c1)OCCOCCOCCOCCO2 ?
FMDV Renilla: inactive; FMDV FLuc: inactive

How did CCC(C)S(=O)(=O)c1oc(-c2cccs2)nc1S(=O)(=O)c1ccccc1 (stereo not drawn) do in these assays?
FMDV Renilla: inactive; FMDV FLuc: 31.6µM

What do the screens show for `CCN(CC)S(=O)(=O)c1ccc(Cl)c(C(=O)NC(C)c2cc3ccccc3o2)c1` (stereo not drawn)?
FMDV Renilla: inactive; FMDV FLuc: inactive

How did O=C1CSc2ccc(C(=O)Nc3ccccc3)cc2N1 do in these assays?
FMDV Renilla: inactive; FMDV FLuc: inactive

How did COCCn1c(SCc2nc(-c3cccc(C(F)(F)F)c3)no2)nc2ccsc2c1=O do in these assays?
FMDV Renilla: inactive; FMDV FLuc: inactive

How did CCCCn1nc(C(=O)NCc2ccc(C(=O)O)cc2)c2ccccc2c1=O do in these assays?
FMDV Renilla: inactive; FMDV FLuc: inactive

How did COc1cc(C(=O)N2CCC(c3nc4ccccc4s3)CC2)cc(OC)c1OC do in these assays?
FMDV Renilla: inactive; FMDV FLuc: inconclusive

How did COC(=O)CN1CCCC1Cc1ccc(OC)cc1 (stereo not drawn) do in these assays?
FMDV Renilla: inactive; FMDV FLuc: inactive

How did Cc1sc(NC(=O)c2ccco2)nc1-c1ccc2c(c1)N(C)C(=O)CO2 do in these assays?
FMDV Renilla: inactive; FMDV FLuc: inactive

How did CC(C)(C)c1cc(/C=C/C(=O)O)cc(C(C)(C)C)c1O do in these assays?
FMDV Renilla: inactive; FMDV FLuc: inactive

Screening data: PubChem, National Center for Advancing Translational Sciences (NCATS)
